Screening results deposited in PubChem BioAssay by National Center for Advancing Translational Sciences (NCATS).
Pf growth 48h: P. falciparum growth inhibition at 48 hours (one generation); Potency, µM (top dose mostly 28.7 µM), inactives show top-dose activity change, negative = inhibition, most hits filed as inhibitors; actives 5.9% (n = 310,000); AID 504832; P. falciparum luciferase growth in erythrocytes, 48 h; active = well fitted inhibition curve with a large enough effect; inconclusive = small, poorly fitted or top-dose-only effect, or another doubt; inactive = no such curve, though single readings can be large or run the other way; also: potency is read from the fitted curve at half-maximal effect; % is scaled to controls: 0 for no effect and ±100 for the full control effect
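Firefly luciferase activity from engineered P. falciparum reports growth; inhibitors lower the luminescent signal. Cultures contained 2% hematocrit erythrocytes at 0.1% final parasitemia.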
Cycloheximide cs: affects cycloheximide protein synthesis inhibition readout, counter-screen; max response, %; actives 12% (n = 300,000); cell reporter, cycloheximide protein synthesis inhibition counterscreen; in the data active = max response mostly above about 13%, no sharp cut-off; inactive = mostly below about 14%; also: read at 38.3 µM for the half of the compounds with a filed dose; 0% is about no effect
Shiga inhibitor: inhibitors of Shiga toxin in Vero cells | Vero cells, Shiga toxin protein synthesis inhibition reporter | inhibition, % at 38.7 µM | actives 9.2% (n = 290,000) | AID 2315; in the data active = inhibition mostly above about 28%, no sharp cut-off; inactive = mostly below about 43%; also: 0% is about no effect
NS1 function inh: inhibitors of influenza NS1 protein function. Potency, µM (titrated, usually from 46.1 µM), without a hit: top-dose activity, positive = more growth. actives 0.4% (n = 270,000). AID 2326; also: potency is read from the fitted curve at half-maximal effect; actives are rising curves; nearly all actives have a fitted effect of over 50% in size
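S. cerevisiae expressing influenza A NS1, grown in glucose, washed, then diluted 1:100 into pH 6.0 -URA galactose medium with 23 nl compound. Growth recovery read as OD600; NS1-free strain serves as control.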
Pf growth 96h: inhibits malaria parasite growth, 96 h | P. falciparum luciferase reporter growth, 96 h | Potency, µM (highest dose often 28.7 µM), for inactives: at the top dose activity change, negative = inhibition, most hits filed as inhibitors | actives 6.9% (n = 320,000) | AID 504834; active = well fitted inhibition curve with a large enough effect; inconclusive = small, poorly fitted or top-dose-only effect, or another doubt; inactive = no such curve, though single readings can be large or run the other way; also: potency is read from the fitted curve at half-maximal effect; % is scaled to controls: 0 for no effect and ±100 for the full control effect
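Luminescence readout: decreased luciferase signal marks inhibited growth of reporter-expressing P. falciparum in infected red cells (2% hematocrit, 0.05% parasitemia final), exposed to compound two generations (96 h, 37 C, 5% CO2).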
SARS PLpro yeast: blocks SARS-CoV papain-like protease in a yeast assay; S. cerevisiae expressing SARS-CoV PLpro, growth rescue; Potency, µM (highest dose often 32.9 µM), inactives show at the top dose activity, positive = growth rescue, most hits filed as activators; actives 0.19% (n = 330,000); also: potency is read from the fitted curve at half-maximal effect; 0% is about no effect; nearly all actives have a fitted effect of over 55% in size
Active calls of the source: *; [ ] = another dose, or the depositor's remark. Most compounds without a hit are left out; they make up all but 21% or so of the library. Unless noted, calls follow the shape of the full dose curve.

Results for CCc1ccc2[nH]c3nc(SCCN4CCOCC4)nnc3c2c1 ?
Pf growth 48h: -27.3%; Cycloheximide cs: 20.9*; Shiga inhibitor: 17.4*; NS1 function inh: -3.1%; Pf growth 96h: 9.28µM*; SARS PLpro yeast: 12.0%

Results for COc1ccc(Cl)cc1Nc1nc2ccc(C)cc2n2cnnc12 ?
Pf growth 48h: inconclusive; Cycloheximide cs: -2.9; Shiga inhibitor: -8.5; NS1 function inh: 1.2%; Pf growth 96h: 7.6%; SARS PLpro yeast: -0.1%

How did CCCCN1C=C(C(=O)OC)C(c2ccccc2Cl)C(C(=O)OC)=C1 do in these assays?
Pf growth 48h: -18.7%[1.15 µM]; Cycloheximide cs: -3.3; Shiga inhibitor: 5.1; NS1 function inh: -11.5%; Pf growth 96h: -21.2%; SARS PLpro yeast: -0.3%

What do the screens show for `O=C(O)CN(c1ccccn1)S(=O)(=O)c1ccccc1`?
Cycloheximide cs: 6.7; Shiga inhibitor: 28.7; NS1 function inh: 8.3%; Pf growth 96h: 18.0%; SARS PLpro yeast: -2.3%

Results for CCOC(=O)c1ccc(NC(=S)NNC(=O)c2cc(-c3cccnc3)nc3ccccc23)cc1 ?
Pf growth 48h: 4.15µM*; Cycloheximide cs: 8.8; Shiga inhibitor: 22.1; NS1 function inh: 7.9%; Pf growth 96h: 66.1%; SARS PLpro yeast: 3.4%

What do the screens show for `CCn1cc(CN2CCC(n3nccc3NC(=O)Cc3ccccc3)CC2)cn1`?
Pf growth 48h: -7.5%; Cycloheximide cs: -2.9; Shiga inhibitor: -5.3; NS1 function inh: 3.8%; Pf growth 96h: 10.4µM*; SARS PLpro yeast: -3.7%

How did CN(C(=O)Cn1c(=O)oc2cc(S(=O)(=O)N3CCCC3)ccc21)C1CCCCC1 do in these assays?
Pf growth 48h: -24.0%; Cycloheximide cs: -1.4; Shiga inhibitor: -5.2; NS1 function inh: -4.8%; Pf growth 96h: 2.5%; SARS PLpro yeast: 1.0%

What do the screens show for `C[C@]12CCC(O)CC1=CCC1C2CC[C@]2(C)/C(=N\NC(N)=S)CCC12` (stereo partly specified)?
Pf growth 48h: 7.3%; Cycloheximide cs: -0.7; Shiga inhibitor: -6.1; NS1 function inh: 3.6%; Pf growth 96h: inconclusive; SARS PLpro yeast: 0.4%

What do the screens show for `O=C(CSc1nc2ccccc2c(=O)n1-c1ccc(F)cc1F)c1c[nH]c2ccccc12`?
Pf growth 48h: inconclusive; Cycloheximide cs: 11.9; Shiga inhibitor: 18.3; NS1 function inh: 13.7%; Pf growth 96h: inconclusive; SARS PLpro yeast: -30.4%

How did CC(=O)c1c(C(C)=O)c(C)n(-c2cccc([N+](=O)[O-])c2)c1C do in these assays?
Pf growth 48h: -3.8%; Cycloheximide cs: -3.2; Shiga inhibitor: -1.9; NS1 function inh: 1.6%; Pf growth 96h: 9.28µM*; SARS PLpro yeast: 8.1%

Results for Oc1ccc(/C=N/NC(=S)N/N=C/c2ccc(O)cc2)cc1 ?
Pf growth 48h: 75.4%; Cycloheximide cs: 40.3*; Shiga inhibitor: 61.9*; NS1 function inh: 17.2%; Pf growth 96h: 5.5%; SARS PLpro yeast: 0.5%

How did Cc1ccc(C(=O)N(CN2CCCC2=O)c2ccccc2)cc1C do in these assays?
Pf growth 48h: inconclusive; Cycloheximide cs: 2.3; Shiga inhibitor: 70.0; NS1 function inh: 10.3%; Pf growth 96h: inconclusive; SARS PLpro yeast: -2.8%

Results for CCN1C(=O)NC(=O)/C(=C\c2ccc(N3CCOCC3)cc2OC)C1=O ?
Pf growth 48h: 24.3%; Cycloheximide cs: 66.9*; Shiga inhibitor: 55.8*; NS1 function inh: -0.7%; Pf growth 96h: 28.7%; SARS PLpro yeast: 2.2%

How did CCc1ccc(OC(=O)c2ccn(CC)n2)cc1 do in these assays?
Pf growth 48h: 4.7%; Cycloheximide cs: 39.8*; Shiga inhibitor: 150.5*; NS1 function inh: -57.7%; Pf growth 96h: inconclusive; SARS PLpro yeast: 12.3%

How did CCn1c(N2CCN(S(=O)(=O)c3ccccc3C(F)(F)F)CC2)nc2ccccc21 do in these assays?
Pf growth 48h: inconclusive; Cycloheximide cs: -8.5; Shiga inhibitor: -22.3; NS1 function inh: -62.6%; Pf growth 96h: inconclusive; SARS PLpro yeast: -3.9%

How did CC(CNC(=O)c1ccccc1Cl)c1ccccc1 (stereo unspecified) do in these assays?
Pf growth 48h: 49.4%; Cycloheximide cs: 33.6*; Shiga inhibitor: 36.4*; NS1 function inh: 4.3%; Pf growth 96h: 3.6%; SARS PLpro yeast: 3.8%

How did O=C(CNCC1CCCO1)NCc1ccco1 (stereo unspecified) do in these assays?
Pf growth 48h: 35.1%; Cycloheximide cs: 1.7; Shiga inhibitor: -1.2; NS1 function inh: inconclusive; Pf growth 96h: inconclusive; SARS PLpro yeast: 1.0%

What do the screens show for `CC(=O)Nc1cccc(C(=O)N(Cc2ccccc2)Cc2ccccc2)c1`?
Pf growth 48h: 2.1%; Cycloheximide cs: -2.1; Shiga inhibitor: -6.1; NS1 function inh: -3.5%; Pf growth 96h: -20.7%; SARS PLpro yeast: -0.8%

How did Cc1cccc(C(=O)Oc2ccc(/C=N/O)cc2)c1 do in these assays?
Pf growth 48h: inactive; Cycloheximide cs: 47.7*; Shiga inhibitor: 45.0*; NS1 function inh: -16.2%; Pf growth 96h: inconclusive; SARS PLpro yeast: -10.3%

What do the screens show for `CCc1ccc(C(=O)CN(C#N)c2nc(C)cc(C)n2)cc1`?
Pf growth 48h: 0.0%; Cycloheximide cs: 3.9; Shiga inhibitor: 25.0; NS1 function inh: -31.2%; Pf growth 96h: inconclusive; SARS PLpro yeast: -2.7%

Results for c1ccc(-c2cc(-c3ccccc3)on2)cc1 ?
Pf growth 48h: inactive; Cycloheximide cs: 35.5*; Shiga inhibitor: 66.9*; NS1 function inh: -6.5%; Pf growth 96h: 244.2%; SARS PLpro yeast: -1.8%

How did CCNC(=O)N1CCC(n2nccc2NC(=O)CCCc2ccccc2)CC1 do in these assays?
Pf growth 48h: 1.5%; Cycloheximide cs: 1.8; Shiga inhibitor: -15.7; NS1 function inh: -2.4%; Pf growth 96h: 13.1µM*; SARS PLpro yeast: -3.3%

Results for CCCC[C@@H]1CNCCN1CCCc1cc(OC)c(OC)c(OC)c1 ?
Pf growth 48h: inconclusive; Pf growth 96h: 84.2%; SARS PLpro yeast: 0.6%

How did Fc1ccc(NC(=S)N2CCCCC2)cc1 do in these assays?
Pf growth 48h: 4.5%; Cycloheximide cs: 4.9; Shiga inhibitor: -4.9; NS1 function inh: 15.5%; Pf growth 96h: 17.0%; SARS PLpro yeast: -6.8%

What do the screens show for `CCOC(=O)c1ccc(NC(=O)N2CCN(c3ccccc3OC)CC2)cc1`?
Pf growth 48h: inconclusive; Cycloheximide cs: 20.6; Shiga inhibitor: 94.3; NS1 function inh: -4.8%; Pf growth 96h: 72.5%; SARS PLpro yeast: -0.5%

How did COc1ccc(-c2cn3cc(Cl)ccc3n2)cc1OC do in these assays?
Pf growth 48h: 47.2%; Cycloheximide cs: 21.4*; Shiga inhibitor: 92.0*; NS1 function inh: -13.0%; Pf growth 96h: 28.0%; SARS PLpro yeast: 3.4%

How did COc1ccc(C(=O)Nc2ccnn2C2CCN(Cc3cn(C)nc3C)CC2)cc1 do in these assays?
Pf growth 48h: 10.1%; Cycloheximide cs: -3.9; Shiga inhibitor: 12.9; NS1 function inh: -0.8%; Pf growth 96h: 42.0%; SARS PLpro yeast: -2.5%

Results for COc1ccc(O)c(CN2CCC(n3nccc3NC(=O)CCOc3ccccc3)CC2)c1 ?
Pf growth 48h: 13.1µM*; Cycloheximide cs: -0.5; Shiga inhibitor: 13.2; NS1 function inh: 1.6%; Pf growth 96h: inconclusive; SARS PLpro yeast: 0.8%
